Measured values published in PubChem BioAssay (Tox21).
Inconclusive results are not listed. Entries that show only a call come without a potency. Calls of active or inactive are those of the source. The call rests on the fitted dose curve; in most records, active means well fitted curve in the direction sought with a large enough effect in the repeat runs; inconclusive means weak or mixed curves; inactive means no such curve, though single readings can be large; an effect the other way counts as inactive or inconclusive.

experiment: Caspase-3/7 induction in CHO-K1 cells by small molecules, qHTS cell viability counter screen (AID 1346979); details: CellTiter-Fluor fluorescence, 17 h; series mostly up to 92.4 µM; further: nearly all actives have a fitted effect of over 35% in size; further: potency means the concentration at half of the fitted maximal effect
Method in brief: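 Seeding: 1,500 CHO-K1 cells/well. Rest: 5hr, 37C. Treatment: compounds in DMSO, 16hr. Read: CellTiter-Fluor, 1hr, fluorescence.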

| SMILES | Potency |
| --- | --- |
| O=[N+]([O-])c1ccc(O/N=C/c2cc(Br)c(O)c(Br)c2)c([N+](=O)[O-])c1 | 15.3 µM (active) |
| CN1C(=O)N(c2ccccc2Br)Cc2cnc(Nc3ccc4c(c3)OCC(CO)O4)nc21 (stereo unspecified) | 24.3 µM (active) |
| O=C1NCCN1CCO | inactive |
| CC(=O)c1ccc([N+](=O)[O-])cc1 | inactive |
| CCC(C)COC(=O)CC(C)C (stereo unspecified) | inactive |
| CC(=O)Nc1ccc(C)cc1C | inactive |
| O=Cc1c2ccccc2c(Cl)c2ccccc12 | 23.7 µM (active) |
| CCC(C)COC(C)=O (stereo unspecified) | inactive |
| O=c1cc(-c2ccccc2)oc2ccc3ccccc3c12 | 54.5 µM (active) |
| Cc1cccc(O)c1N | 61.8 µM (active) |
| CCCCN1CCCC1C(=O)Nc1c(C)cc(C)cc1C (stereo unspecified) | inactive |
| COC(=O)CCS | inactive |
| O=C1c2ccccc2C(=O)C1(O)O | 54.8 µM (active) |
| CN1CCCN=C1COC(=O)C(O)(c1ccccc1)C1CCCCC1 (stereo unspecified) | inactive |

experiment: Caspase-3/7 induction in CHO-K1 cells by small molecules, qHTS assay (AID 1346980); details: CHO-K1 caspase-3/7 induction, Caspase-Glo luminescence, 17 h; series mostly up to 92.4 µM; further: nearly all actives have a fitted effect of over 15% in size
Method in brief: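 Luminescent Caspase-Glo 3/7 read (30min, room temperature) quantified apoptosis induction. Cells were wild-type CHO-K1, treated with compound for 17hr at 37 C and 5% CO2.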

| SMILES | Potency | caspase-3/7 activation |
| --- | --- | --- |
| CN1C(C(=O)Nc2ccccn2)=C(O)c2sccc2S1(=O)=O | inactive | – |
| CC(C)(c1ccccc1)c1ccccc1 | inactive | – |
| O=[N+]([O-])c1ccc(O/N=C/c2cc(Br)c(O)c(Br)c2)c([N+](=O)[O-])c1 | inactive | – |
| O=C1c2ccccc2C(=O)N1CCc1noc(-c2ccc(CN3CCCCCC3)s2)n1 | inactive | – |
| CC[C@]1(O)C[C@H]2CN(CCc3c([nH]c4ccccc34)[C@@](C(=O)OC)(c3cc4c(cc3OC)N(C=O)[C@H]3[C@@](O)(C(=O)OC)[C@H](OC(C)=O)[C@]5(CC)C=CCN6CC[C@]43[C@@H]65)C2)C1 | inactive | – |
| CCCCCCCCN | inactive | – |
| O=C1NCCN1CCO | inactive | – |
| CC1CC(C)C(=O)C1=O (stereo unspecified) | inactive | – |
| CC(=O)c1ccc([N+](=O)[O-])cc1 | inactive | – |
| C[C@@]12CCC[C@H]1[C@@H]1CC[C@H]3C[C@@H](O)CC[C@]3(C)[C@H]1CC2 | inactive | – |
| O=C=Nc1cccc(C(F)(F)F)c1 | inactive | – |
| N#[N+]c1ccc2c(S(=O)(=O)[O-])cccc2c1O | inactive | – |
| CC[N+](CC)(CCNC(=O)C(=O)NCC[N+](CC)(CC)Cc1ccccc1Cl)Cc1ccccc1Cl | inactive | – |
| O=C(CCc1ccc(O)cc1)c1c(O)cc(O)cc1O | inactive | – |
| CC(=O)Nc1ccc(C)cc1C | inactive | – |
| Cc1cc(=O)c2c(O)c3c(O)cc(=O)c4c3c3c(cc(O)c1c23)C(C)(C)C=4O | – | -1.78% [at 19 µM] (inactive) |

| SMILES | Potency | caspase-3/7 activation |
| --- | --- | --- |
| COc1ccccc1Oc1c(NS(=O)(=O)c2ccc(C(C)(C)C)cc2)nc(-c2ncccn2)nc1OCCO | inactive | – |
| O=Cc1c2ccccc2c(Cl)c2ccccc12 | inactive | – |
| CCC(C)COC(C)=O (stereo unspecified) | inactive | – |
| C=Cc1ccc(S(=O)(=O)O)cc1 | inactive | – |
| O=C(/C=C/c1ccccc1)OCCc1ccccc1 | inactive | – |
| Oc1cccc(O)c1O | inactive | – |
| O=c1cc(-c2ccccc2)oc2ccc3ccccc3c12 | inactive | – |
| C[C@H]1C[C@H](O)c2ccsc2S1(=O)=O | inactive | – |
| OC(CCN1CCCC1)(c1ccccc1)C1CCCCC1 (stereo unspecified) | inactive | – |
| Cc1cccc(O)c1N | inactive | – |
| O=C1c2ccccc2C(=O)C1c1nc2ccccc2c(Br)c1O | inactive | – |
| CCOC(=O)c1ccccc1C(=C1C=C(Br)C(=O)C(Br)=C1)c1cc(Br)c(O)c(Br)c1 | inactive | – |
| CCOC(=O)OC(C)OC(=O)[C@@H]1N2C(=O)[C@@H](NC(=O)[C@H](N)c3ccccc3)[C@H]2SC1(C)C (stereo partly specified) | inactive | – |
| O=C1c2ccccc2C(=O)C1(O)O | inactive | – |
| CCCCCCCC/C=C\CCCCCCCCO | inactive | – |

experiment: Caspase-3/7 induction in HepG2 cells by small molecules, qHTS cell viability counter screen (AID 1346981); details: CellTiter-Fluor fluorescence, 17 h; series mostly up to 92.4 µM; further: nearly all actives have a fitted effect of over 30% in size; further: potency means the concentration at half of the fitted maximal effect
Method in brief: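 Viability determined by CellTiter-Fluor fluorescence in HepG2 wells also used for the luminescent Caspase-Glo 3/7 read. Compounds were present for 16 hr at 37 C, 5% CO2 before reagent addition.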

| SMILES | Potency |
| --- | --- |
| CC(C)(c1ccccc1)c1ccccc1 | inactive |
| O=[N+]([O-])c1ccc(O/N=C/c2cc(Br)c(O)c(Br)c2)c([N+](=O)[O-])c1 | 27.2 µM (active) |
| CN1C(=O)N(c2ccccc2Br)Cc2cnc(Nc3ccc4c(c3)OCC(CO)O4)nc21 (stereo unspecified) | 15.4 µM (active) |
| CCC1NC(=O)c2cc(S(N)(=O)=O)c(Cl)cc2N1 (stereo unspecified) | inactive |
| CCCCCCCCN | inactive |
| O=C1NCCN1CCO | inactive |
| CC1CC(C)C(=O)C1=O (stereo unspecified) | inactive |
| CC(=O)c1ccc([N+](=O)[O-])cc1 | inactive |
| C[C@@]12CCC[C@H]1[C@@H]1CC[C@H]3C[C@@H](O)CC[C@]3(C)[C@H]1CC2 | inactive |
| O=C=Nc1cccc(C(F)(F)F)c1 | inactive |
| N#[N+]c1ccc2c(S(=O)(=O)[O-])cccc2c1O | inactive |
| CCC(C)COC(=O)CC(C)C (stereo unspecified) | inactive |
| CC[N+](CC)(CCNC(=O)C(=O)NCC[N+](CC)(CC)Cc1ccccc1Cl)Cc1ccccc1Cl | inactive |
| CC(=O)Nc1ccc(C)cc1C | inactive |
| O=Cc1c2ccccc2c(Cl)c2ccccc12 | inactive |
| CCC(C)COC(C)=O (stereo unspecified) | inactive |
| O=C(/C=C/c1ccccc1)OCCc1ccccc1 | inactive |
| C=C(C)C(=O)OCCOCCOC(=O)C(=C)C | inactive |
| C[C@H]1C[C@H](O)c2ccsc2S1(=O)=O | inactive |
| OC(CCN1CCCC1)(c1ccccc1)C1CCCCC1 (stereo unspecified) | inactive |
| Cc1cccc(O)c1N | inactive |
| CCCCCCCCOc1ccc(C(=O)O)cc1 | inactive |
| CCCCN1CCCC1C(=O)Nc1c(C)cc(C)cc1C (stereo unspecified) | inactive |
| COC(=O)CCS | inactive |
| CCOC(=O)OC(C)OC(=O)[C@@H]1N2C(=O)[C@@H](NC(=O)[C@H](N)c3ccccc3)[C@H]2SC1(C)C (stereo partly specified) | inactive |
| CN1CCCN=C1COC(=O)C(O)(c1ccccc1)C1CCCCC1 (stereo unspecified) | inactive |
